# The panel holds about 79,000 compounds, 15% with a hit somewhere; the sample as a whole holds those more often. A number with no mark means an inactive call. Calls of active or inactive are those of the source. Rule as the data show it: active = growth inhibition above about 70%; inactive = the rest.
# Key:
# [1] = NCI Yeast Anticancer Drug Screen. Data for the rad50 strain (AID 155);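 also: 0% = growth of vehicle-only cultures of the same strain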; settings: S. cerevisiae rad50 strain growth inhibition, hits give high values
# Procedure, shortened: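 Growth of the mutant yeast was measured after compound exposure and referenced to vehicle-treated cultures.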
# [2] = NCI Yeast Anticancer Drug Screen. Data for the mec2-1 strain (AID 157); settings: S. cerevisiae mec2-1 strain, hits give high values
# Procedure, shortened: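 mec2-1 yeast strain, carrying an alteration in DNA damage repair or cell cycle control, was exposed to compounds; growth inhibition was measured relative to vehicle-treated controls.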
# [3] = NCI Yeast Anticancer Drug Screen. Data for the sgs1 mgt1 strain (AID 161);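 also: 0% = growth of cultures given vehicle only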; settings: S. cerevisiae sgs1 mgt1 strain, hits give high values
# Procedure, shortened: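 Compounds are added to genetically altered yeast, and growth is compared with cultures given vehicle alone to give percent inhibition.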
# [4] = NCI Yeast Anticancer Drug Screen. Data for the cln2 rad14 strain (AID 165);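 also: 0% = growth equal to vehicle treated cultures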; settings: S. cerevisiae cln2 rad14 strain, hits give high values
# Procedure, shortened: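 Yeast carrying cln2 and rad14 alterations (cell cycle control and DNA damage repair) were exposed to compounds. Growth inhibition was measured against vehicle-treated controls.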
# [5] = NCI Yeast Anticancer Drug Screen. Data for the bub3 strain (AID 167); settings: S. cerevisiae bub3 mutant strain, hits give high values
# Procedure, shortened: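 Whole-cell yeast assay. The mutant strain was incubated with compounds, and growth inhibition was determined by comparison with vehicle-treated cells.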
# [6] = NCI Yeast Anticancer Drug Screen. Data for the mlh1 rad18 strain (AID 175); settings: S. cerevisiae mlh1 rad18 strain growth inhibition, hits give high values
# Procedure, shortened: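 Growth inhibition of the yeast strain was measured after compound exposure and expressed relative to vehicle-treated controls. The strain carries defined defects in DNA damage repair.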
# [7] = at 5.0 µM (retest, dose inferred, filed as 0.5)
# [8] = at 50.0 µM (retest, dose inferred, filed as 5.0)
Structure (SMILES),"growth inhibition [1, 7]","growth inhibition [1, 8]",growth inhibition ([1]; at 50.0 µM),"growth inhibition [2, 7]","growth inhibition [2, 8]",growth inhibition ([2]; at 50.0 µM),"growth inhibition [3, 7]","growth inhibition [3, 8]",growth inhibition ([3]; at 50.0 µM),"growth inhibition [4, 7]","growth inhibition [4, 8]",growth inhibition ([4]; at 50.0 µM),"growth inhibition [5, 7]","growth inhibition [5, 8]",growth inhibition ([5]; at 50.0 µM),"growth inhibition [6, 7]","growth inhibition [6, 8]",growth inhibition ([6]; at 50.0 µM)
CC(C)Cn1cnc2c(SCc3cccc(F)c3)nc(N)nc21,0%,27%,-10.4%,-1%,12%,8.05%,2%,31%,67.8%,-5%,54%,-10.2%,2%,35%,73.3% (active),0%,45%,37%
CC(C)C1=CC[C@H]2C(=C1)CC[C@@H]1[C@]2(C)CCC[C@@]1(C)C(=O)O,-2%,90% (active),79.3% (active),15%,91% (active),84.5% (active),9%,91% (active),74.8% (active),-9%,92% (active),87% (active),-6%,89% (active),78.2% (active),7%,90% (active),77.1% (active)
CC(C)=CC1C(COC(=O)CCl)C1(C)C (centres undefined),-6%,8%,1.85%,3%,0%,44.8%,-2%,3%,-12.3%,0%,-11%,-29.4%,2%,-5%,36.1%,-2%,5%,-23.6%
CCOC(=O)CC(N)CC(=O)OCC,-142%,-157%,94.8% (active),-47%,-49%,39.1%,-56%,-64%,-1.35%,-53%,-53%,-4.7%,-67%,-79%,75.2% (active),-110%,-113%,44.5%
COc1ccc2nc3cccc([N+](=O)[O-])c3c(NCCN(C)C)c2c1,86% (active),95% (active),80% (active),95% (active),98% (active),88.5% (active),87% (active),74% (active),84.5% (active),92% (active),97% (active),83% (active),36%,96% (active),82.2% (active),92% (active),97% (active),79.6% (active)
Cc1nn(C(=S)S)c(C)c1N=Nc1cccc(F)c1,15%,29%,88.2% (active),-1%,18%,46.1%,5%,-1%,88.6% (active),1%,5%,24.4%,-1%,7%,72.5% (active),-1%,21%,90% (active)
Cc1ccccc1P(=O)(c1ccccc1C)c1ccccc1C,16%,31%,0.55%,16%,28%,12.9%,10%,42%,13.1%,11%,51%,32.6%,24%,24%,32.5%,15%,45%,4.35%
O=Cc1[nH]c(=S)[nH]c(=O)c1Cc1cccc2ccccc12,-8%,96% (active),97.9% (active),-3%,98% (active),97.8% (active),11%,99% (active),98.8% (active),0%,98% (active),91.8% (active),-19%,98% (active),98% (active),-3%,98% (active),98.9% (active)
COC(=O)NNc1c([N+](=O)[O-])cnn(-c2ccccc2)c1=O,18%,56%,14.9%,-5%,10%,0.55%,-1%,-14%,14%,9%,32%,30%,11%,26%,0.9%,-11%,-12%,-8.15%
COC1OC2=CCC3C(=O)NC(=O)C3C2[C@H](OCc2ccccc2)C1OCc1ccccc1 (some centres undefined),11%,99% (active),98.4% (active),-13%,99% (active),99.7% (active),11%,99% (active),98.8% (active),0%,99% (active),93.5% (active),2%,97% (active),98.8% (active),4%,98% (active),98.9% (active)
CCOP(=O)(OCC)/C(C#N)=C/c1ccc(C(F)(F)F)cc1,20%,90% (active),89.5% (active),-16%,94% (active),91.7% (active),4%,93% (active),90.9% (active),12%,95% (active),89.4% (active),28%,97% (active),89.4% (active),3%,90% (active),86.8% (active)
CCCCCNC(=O)c1ccc(Cl)c(Cl)c1,6%,49%,64.8%,5%,45%,28.4%,7%,63%,83.2% (active),16%,41%,33.5%,10%,59%,64.9%,1%,62%,64.6%
CC(=O)Nc1ccc(-c2nnc(SCC(=O)Nc3cccc(Cl)c3)o2)cc1,14%,45%,22.2%,1%,39%,15.6%,10%,33%,55.6%,15%,49%,-33.8%,8%,56%,73.7% (active),2%,71% (active),28.7%
CCOc1ccc2nc([NH-])sc2c1.CCOc1ccc2nc([NH-])sc2c1.[Cl][Pt+2][Cl],-1%,-1%,26.4%,-1%,4%,35.5%,-1%,15%,47.8%,-2%,-7%,17.9%,-2%,-6%,-4.85%,-2%,3%,62.1%
Cc1ccnc2[nH]c3ccccc3c(=O)c12,29%,98% (active),81.5% (active),38%,98% (active),69.5%,18%,96% (active),65.5%,30%,96% (active),21.4%,15%,96% (active),65.2%,36%,99% (active),77.7% (active)
CN(C)c1ccccc1[CH2][Ga]([Cl])[CH2]c1ccccc1N(C)C,15%,96% (active),88.9% (active),-1%,98% (active),92.6% (active),13%,51%,90.8% (active),16%,98% (active),90.3% (active),9%,97% (active),91.3% (active),26%,98% (active),89.2% (active)
CCc1ccc(/C=C/C(=O)C2CN(CC)CCC2(O)/C=C/c2ccc(CC)cc2)cc1 (centres undefined),4%,99% (active),91.5% (active),2%,99% (active),92.8% (active),2%,99% (active),92% (active),4%,99% (active),89.8% (active),8%,98% (active),91.2% (active),13%,99% (active),91.5% (active)
Cc1c(-c2ccccc2)sc(/N=C/c2cc(Br)cc(Br)c2O)c1C#N,-17%,63%,5.9%,10%,34%,25.3%,15%,84% (active),29%,11%,12%,10.8%,5%,75% (active),19.2%,10%,60%,62.9%

# — PubChem BioAssay (NCI)
